# Test results as given in PubChem BioAssay (NCATS).
# Records with an inconclusive call do not appear. Entries that show only a call come without a potency. Values without a mark were called inactive. Activity calls are given as the source filed them. Calls come from the whole dose curve; as a rule, active = well fitted inhibition curve with a large enough effect; inconclusive = small, poorly fitted or top-dose-only effect; inactive = flat fitted curve, though single readings scatter.
# Tests used:
# [1] = system: Zika virus NS2B-NS3 protease; assay: Primary screen GU AMC qHTS for Zika virus inhibitors (AID 1347154); note: nearly all actives have a fitted effect of over 70% in size
# Outline: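 Unlinked Zika NS2B hydrophilic domain–NS3 protease complex at 25 nM in 10 mM Tris-HCl pH 8.0, 0.01% Tween 20, with an AMC peptide substrate. Fluorescence change (340/450 nm) over 15 min at room temperature, normalized to controls, fitted to 4-parameter Hill.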
# [2] = target: Lysine-specific demethylase 5B (Homo sapiens) (UniProt Q9UGL1); assay: Optimization screen for KDM5B Histone Demethylases FDH coupled qHTS against the LOPAC library (AID 1347166); note: potency is the fitted concentration of half-maximal effect
# Lysine-specific demethylase 5B (Homo sapiens), sequence (Q9UGL1 whole entry, looked up): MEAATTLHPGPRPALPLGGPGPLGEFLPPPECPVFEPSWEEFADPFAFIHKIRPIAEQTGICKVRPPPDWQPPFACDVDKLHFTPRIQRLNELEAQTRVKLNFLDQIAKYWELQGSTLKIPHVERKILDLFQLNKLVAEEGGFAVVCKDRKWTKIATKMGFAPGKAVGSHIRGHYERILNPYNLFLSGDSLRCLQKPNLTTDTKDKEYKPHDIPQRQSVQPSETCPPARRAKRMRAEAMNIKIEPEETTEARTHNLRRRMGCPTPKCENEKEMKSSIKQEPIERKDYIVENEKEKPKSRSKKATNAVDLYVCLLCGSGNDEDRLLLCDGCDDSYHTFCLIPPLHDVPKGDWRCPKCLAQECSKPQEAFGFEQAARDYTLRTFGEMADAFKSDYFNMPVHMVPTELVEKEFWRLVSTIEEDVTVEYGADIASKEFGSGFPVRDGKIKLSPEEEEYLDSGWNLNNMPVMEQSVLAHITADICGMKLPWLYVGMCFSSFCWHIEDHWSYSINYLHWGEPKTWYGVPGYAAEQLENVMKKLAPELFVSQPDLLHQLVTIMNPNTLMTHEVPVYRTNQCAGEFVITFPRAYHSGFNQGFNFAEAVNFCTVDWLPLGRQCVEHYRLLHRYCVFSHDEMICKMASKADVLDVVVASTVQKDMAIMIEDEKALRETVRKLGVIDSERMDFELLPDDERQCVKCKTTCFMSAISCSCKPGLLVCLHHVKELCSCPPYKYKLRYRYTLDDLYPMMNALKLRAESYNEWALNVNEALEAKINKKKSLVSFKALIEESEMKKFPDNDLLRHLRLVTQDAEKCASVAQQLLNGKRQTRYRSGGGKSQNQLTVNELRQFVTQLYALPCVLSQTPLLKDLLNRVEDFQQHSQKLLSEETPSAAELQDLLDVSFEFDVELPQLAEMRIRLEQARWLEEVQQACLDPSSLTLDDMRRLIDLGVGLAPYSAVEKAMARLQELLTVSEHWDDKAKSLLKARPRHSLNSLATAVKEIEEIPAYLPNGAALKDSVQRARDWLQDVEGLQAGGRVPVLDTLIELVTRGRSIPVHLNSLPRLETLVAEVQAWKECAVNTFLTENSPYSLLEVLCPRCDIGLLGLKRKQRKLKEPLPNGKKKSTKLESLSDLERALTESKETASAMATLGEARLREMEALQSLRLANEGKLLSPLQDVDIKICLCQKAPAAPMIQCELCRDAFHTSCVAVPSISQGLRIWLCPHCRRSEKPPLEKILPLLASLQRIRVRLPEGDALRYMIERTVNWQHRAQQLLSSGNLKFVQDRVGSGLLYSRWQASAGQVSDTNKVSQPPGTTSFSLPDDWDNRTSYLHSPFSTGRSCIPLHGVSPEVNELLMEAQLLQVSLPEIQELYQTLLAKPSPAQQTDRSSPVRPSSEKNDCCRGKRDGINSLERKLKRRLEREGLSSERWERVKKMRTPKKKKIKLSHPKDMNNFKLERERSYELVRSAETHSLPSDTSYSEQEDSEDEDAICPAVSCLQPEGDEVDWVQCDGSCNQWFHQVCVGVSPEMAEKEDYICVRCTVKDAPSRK
# Outline: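 KDM5BDeltaAP (200nM final) preincubated 10 min with compound, then 12.5uM H3K4Me3, 25uM a-ketoglutarate, ascorbate, Fe(II), NAD+ and FDH added; 50mM HEPES pH 7.5, 0.01% Tween-20. NADH fluorescence (340/450 nm) change over 30 min, room temperature.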
Compound,outcome [1],Potency [2],"activity change, negative = inhibition [1]"
Cc1nnc(SCC2=C(C(=O)O)N3C(=O)[C@@H](NC(=O)Cn4cnnn4)[C@H]3SC2)s1,inactive,inactive,
CCCCCCCC/C=C\CCCCCCCC(=O)NCc1ccc(O)c(OC)c1,inactive,inactive,
O=C(O)CCCCCCCC(=O)O,inactive,inactive,
NC(N)=NC(=O)Cc1c(Cl)cccc1Cl,inactive,inactive,
CCN(CC)CCNC(=O)c1ccc(NC(C)=O)cc1,inactive,inactive,
CN1C(=O)CC[C@H]1c1cccnc1,inactive,inactive,
C[C@H](CS)C(=O)N1CCC[C@H]1C(=O)O,inactive,inactive,
C#CCN(C)CCCOc1ccc(Cl)cc1Cl,inactive,inactive,
C=CCc1ccccc1OCC(O)CNC(C)C (configuration not stated),inactive,inactive,
CC(=O)[C@@]1(O)CC[C@H]2[C@@H]3CCC4=CC(=O)CC[C@]4(C)[C@H]3CC[C@@]21C,inactive,inactive,
CC(C)NCC(O)c1cc(O)cc(O)c1 (configuration not stated),,inactive,
CN(C)C(=O)Oc1ccc[n+](C)c1,inactive,inactive,
Cc1ccc(/C(=C\CN2CCCC2)c2ccccn2)cc1,,inactive,
CCCCCN(CCCCC)C(=O)C(CCC(=O)O)NC(=O)c1ccc(Cl)c(Cl)c1 (configuration not stated),inactive,inactive,
CN1C[C@H](C(=O)N[C@]2(C)O[C@@]3(O)[C@@H]4CCCN4C(=O)[C@H](Cc4ccccc4)N3C2=O)C[C@@H]2c3cccc4[nH]cc(c34)C[C@H]21,inactive,inactive,
c1cnc(N2CCN(Cc3ccc4c(c3)OCO4)CC2)nc1,inactive,inactive,
CN(C)CC[C@@H](c1ccc(Br)cc1)c1ccccn1,inactive,inactive,
O=c1[nH]c(=O)n([C@H]2C[C@H](O)[C@@H](CO)O2)cc1Br,inactive,inactive,
CC(=O)OC(C)C[N+](C)(C)C (configuration not stated),inactive,inactive,

Compound,outcome [1],Potency [2],"activity change, negative = inhibition [1]"
CC(=O)Oc1cc(C(C)C)c(OCCN(C)C)cc1C,inactive,inactive,
CN(C)C/C=C(/c1ccc(Br)cc1)c1cccnc1,inactive,inactive,
Cc1ccc(S(=O)(=O)NC(=O)NN2CCCCCC2)cc1,,inactive,
O=C1NCN(c2ccccc2)C12CCN(CCCC(c1ccc(F)cc1)c1ccc(F)cc1)CC2,,inactive,
CC(N=C(NC#N)Nc1ccncc1)C(C)(C)C (configuration not stated),inactive,inactive,
COC(=O)C1=C(C)NC(C)=C(C(=O)OC(C)(C)CN(C)CCC(c2ccccc2)c2ccccc2)C1c1cccc([N+](=O)[O-])c1 (configuration not stated),,inactive,
CC(=O)Nc1nnc(S(N)(=O)=O)s1,inactive,inactive,
CCCC(C(=O)OCCN(CC)CC)(c1ccccc1)c1ccccc1,inactive,inactive,
CC(C)NNC(=O)c1ccncc1,inactive,inactive,
CN(C)C(=O)Oc1cccc([N+](C)(C)C)c1,inactive,inactive,
Cc1cc(C)c(/C=C2\C(=O)Nc3ccccc32)[nH]1,,inactive,
OCCN1CCN(CC/C=C2/c3ccccc3Sc3ccc(C(F)(F)F)cc32)CC1,inactive,inactive,
CC(C(=O)O)c1ccc(CC2CCCC2=O)cc1 (configuration not stated),inactive,inactive,
NC(Cc1ccc(Cl)cc1)C(=O)O (configuration not stated),,inactive,-1.34% [at 0.59 µM]
NC(=O)c1cn(Cc2c(F)cccc2F)nn1,inactive,inactive,
CCc1cccc(N(C)C(N)=Nc2cccc3ccccc23)c1,inactive,inactive,
COc1ccc2c(c1OC)C(=O)O[C@@H]2[C@H]1c2c(cc3c(c2OC)OCO3)CCN1C,inactive,inactive,
Cc1nc2c([nH]1)c(=O)n(C)c(=O)n2Cc1ccco1,inactive,inactive,
C[C@@H](O)[C@H]1C(=O)N2C(C(=O)O)=C(SCCN=CN)C[C@H]12,,inactive,

Compound,outcome [1],Potency [2],"activity change, negative = inhibition [1]"
C[C@]12C=CC(=O)C=C1CC[C@H]1[C@@H]3C[C@@H](O)[C@](O)(C(=O)CO)[C@@]3(C)C[C@H](O)[C@@]12F,inactive,inactive,
Nc1c2c(nc3ccccc13)CCCC2O (configuration not stated),,inactive,
COc1ccc([C@@H]2Sc3ccccc3N(CCN(C)C)C(=O)[C@@H]2OC(C)=O)cc1,inactive,inactive,
CN(C)CCCN1c2ccccc2Sc2ccc(C(F)(F)F)cc21,inactive,inactive,
NC(=O)c1ncn([C@@H]2O[C@H](CO)[C@@H](O)[C@H]2O)c1O,inactive,inactive,
CNCCCN1c2ccccc2CCc2ccccc21,inactive,inactive,
CC(=O)OCC1=C(C(=O)O)N2C(=O)[C@@H](NC(=O)Cc3cccs3)[C@H]2SC1,,inactive,
CC(C)(C)NCC(O)c1cc(O)cc(O)c1 (configuration not stated),,inactive,
FC(F)(F)c1ccccc1-n1ccnc1,,inactive,
COc1ccc(CCN(C)CCCC(C#N)(c2cc(OC)c(OC)c(OC)c2)C(C)C)cc1OC (configuration not stated),,inactive,
CC(C)(Oc1ccc(CCNC(=O)c2ccc(Cl)cc2)cc1)C(=O)O,,inactive,
CN1CCN(CC(=O)N2c3ccccc3C(=O)Nc3cccnc32)CC1,,inactive,
Nc1nc(N)c2nc(-c3ccccc3)c(N)nc2n1,,39.8 µM (active),
c1cc(CN2CCCCC2)cc(OCCCNc2nc3ccccc3s2)c1,,inactive,
CCC(=O)c1ccc2c(c1)N(CCCN(C)C)c1ccccc1S2,,inactive,
O=C(O)CP(=O)(O)O,,inactive,
COCC(=O)O[C@]1(CCN(C)CCCc2nc3ccccc3[nH]2)CCc2cc(F)ccc2[C@@H]1C(C)C,,inactive,
CN(C)CC/C=C1\c2ccccc2COc2ccccc21,,inactive,
